The record followed here is PubChem BioAssay (NCATS).

Results filed as inconclusive are left out. Unmarked numbers belong to inactive results. Active and inactive are the calls of the source. Unless noted, calls follow the shape of the dose curve; as a rule, active = well fitted curve in the direction sought with a large enough effect; inconclusive = small, poorly fitted or top-dose-only effect, or another doubt; inactive = no such curve, though single readings can be large; an effect the other way counts as inactive or inconclusive.

Test [1] addresses Aldehyde dehydrogenase, mitochondrial (Homo sapiens) (UniProt P05091). The test is described as follows: qHTS for Inhibitors of the Aldehyde Dehydrogenase Family (ALDH2) Confirmatory screens (AID 2061303; active = well fitted inhibition curve with a large enough effect; title and protocol of this record describe different tests; also: nearly all actives have a fitted effect of over 45% in size; also: potency is read from the fitted curve at half-maximal effect; as to activity change, negative = inhibition: % is scaled to controls: 0 for no effect and ±100 for the full control effect).
Test [2] can be described thus: qHTS for Inhibitors of the Aldehyde Dehydrogenase Family (ALDH1A2, ALDH1A3, ALDH2, ALDH3A1) (AID 2061307). Also: nearly all actives have a fitted effect of over 50% in size. As to Potency: test system not described further here; potency is read from the fitted curve at half-maximal effect. As to activity change, negative = inhibition: % is scaled to controls: 0 for no effect and ±100 for the full control effect.
Test [3] deals with Aldehyde dehydrogenase, mitochondrial (Homo sapiens) (UniProt P05091). Kind of test: qHTS for Inhibitors of the Aldehyde Dehydrogenase Family (ALDH2) Primary screen (AID 2061308). Also: nearly all actives have a fitted effect of over 55% in size. Also: potency is read from the fitted curve at half-maximal effect.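 As to activity change, negative = inhibition: plate controls were vehicle for no effect and reference inhibitor for full effect.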
Test [4] concerns the target Retinaldehyde dehydrogenase 3 (Homo sapiens) (UniProt P47895). Kind of test: qHTS for Inhibitors of the Aldehyde Dehydrogenase Family (ALDH1A3) Confirmatory screens (AID 2061311). Also: nearly all actives have a fitted effect of over 60% in size. Also: potency is read from the fitted curve at half-maximal effect. As to activity change, negative = inhibition: % is scaled to controls: 0 for no effect and ±100 for the full control effect.
For test [5], the target named is Retinal dehydrogenase 2 (Homo sapiens) (UniProt O94788). The test is described as follows: qHTS for Inhibitors of the Aldehyde Dehydrogenase Family (ALDH1A2) Confirmation screens (AID 2061314). Also: nearly all actives have a fitted effect of over 65% in size. Also: potency is read from the fitted curve at half-maximal effect.
The target of test [6] is Retinaldehyde dehydrogenase 3 (Homo sapiens) (UniProt P47895). The test is described as follows: qHTS for Inhibitors of the Aldehyde Dehydrogenase Family (ALDH1A3) Primary screen (AID 2061315).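 Also: plate controls were DMSO vehicle for no effect and reference inhibitor for full effect.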
For test [7], the target named is Aldehyde dehydrogenase 1A1 (Homo sapiens) (UniProt P00352). The test is described as follows: qHTS for Inhibitors of the Aldehyde Dehydrogenase Family (ALDH1A1) Confirmatory screens (AID 2061316). Also: nearly all actives have a fitted effect of over 65% in size. Also: potency is read from the fitted curve at half-maximal effect. As to activity change, negative = inhibition: % is scaled to controls: 0 for no effect and ±100 for the full control effect.

As to `O=C(NC1CCCc2c1cnn2-c1ccc(F)cc1F)c1ccncc1` (configuration not stated), the Potency result in test [1], in test [2], in test [3], in test [4], in test [5] and in test [6] was “inactive” each time.

For the molecule `Cc1nnc(-c2ccccc2C(C)C)nc1NCc1ccc(-c2cccnc2)cc1`, the Potency result in test [1], in test [2], in test [3], in test [5], in test [6] and in test [7] was “inactive” in each case. Besides, in test [4], the Potency was 12.7 µM (active).

Consider `Cc1nnc(-c2cnn(C)c2N)n1CCCn1ccnc1`, for which the Potency result in test [1], in test [2], in test [3], in test [4], in test [5] and in test [6] was “inactive” in each case. For the same molecule, the Potency result in test [7] is “inactive”.

For the molecule `O=S1(=O)N=C(Oc2ccccc2)c2ccccc21`, the Potency entry in test [1], in test [2], in test [3], in test [5], in test [6] and in test [7] was “inactive” each time. Further, the activity change, negative = inhibition in test [4] is -14.1% [at 0.022 µM].

`N#Cc1c(-c2csc(-c3no[n+]([O-])c3C#N)c2)no[n+]1[O-]`: the Potency is 14.1 µM (active) in test [1]; 6.34 µM (active) in test [2]; 12.7 µM (active) in test [4]; 2.25 µM (active) in test [5]; 11.3 µM (active) in test [7]. Further, the Potency result in test [3] and in test [6] was “inactive” each time.

In the case of `CC(=O)Nc1ccc(S(=O)(=O)N2CCN(S(=O)(=O)c3ccc4c(c3)OCCO4)CC2)cc1`, the Potency entry in test [1], in test [2], in test [3], in test [4], in test [5] and in test [6] was “inactive” throughout. The Potency result in test [7] is “inactive”.

With `O=C1c2ccccc2NC(c2ccc(-c3cccc([N+](=O)[O-])c3)o2)N1O` (configuration not stated), the Potency in test [1] was 4.49 µM (active); in test [2] it was 2.25 µM (active); in test [3] it was 10 µM (active); in test [4] it was 4.49 µM (active); in test [5], 2.52 µM (active); in test [7] it was 3.18 µM (active). Moreover, in test [6], the Potency result is “inactive”.

For the molecule `CCOC(=O)c1cccc(-n2cnc(/C=C3\NC(=O)N(CC(=O)O)C3=O)c2)c1`, the Potency entry in test [1], in test [2], in test [3], in test [4], in test [5] and in test [6] was “inactive” each time. The Potency result in test [7] is “inactive”.

Consider `N#Cc1ccccc1OC1=NS(=O)(=O)c2ccccc21`, for which the Potency result in test [1], in test [2], in test [3], in test [4], in test [5] and in test [6] was “inactive” each time. Also, the Potency entry in test [7] is “inactive”.

`COC(=O)c1ccc2c(c1)S(=O)(=O)N=C2Sc1cc(C)ccc1C`: the Potency entry in test [1], in test [2], in test [3], in test [4], in test [6] and in test [7] was “inactive” in each case. In test [5], the Potency was 14.2 µM (active).

Regarding `CC(=O)SCC(CC(=O)c1ccc(C)cc1)C(=O)O` (configuration not stated), the Potency result in test [1], in test [2], in test [3], in test [4], in test [5] and in test [6] was “inactive” in each case. For the same molecule, the Potency entry in test [7] is “inactive”.

On to `S=C(NCCCc1cnc[nH]1)NCCCN(Cc1ccc(Cl)c(Cl)c1)c1ccccn1`, for which the Potency result in test [1], in test [2], in test [3], in test [4], in test [5] and in test [6] was “inactive” in each case. Besides, the Potency entry in test [7] was “inactive”.

For the molecule `N#Cc1nc(NCCO)nc(Nc2ccccc2)n1`, the Potency result in test [1], in test [2], in test [3], in test [4], in test [5] and in test [6] was “inactive” each time. The Potency entry in test [7] is “inactive”.

For `COc1ccc(-c2csc(N3CCC(C(N)=O)CC3)n2)cc1`, the Potency entry in test [1], in test [2], in test [3], in test [4], in test [5] and in test [6] was “inactive” throughout. Also, in test [7], the Potency entry is “inactive”.

Turning to `CCc1nn2c(=O)cc(-c3ccncc3)nc2s1`, the Potency result in test [1], in test [2], in test [3], in test [4], in test [6] and in test [7] was “inactive” throughout. In addition, the Potency in test [5] is 25.2 µM (active).

As to `FC(F)(F)c1cc(N2CCN(C(=S)Nc3cc(Cl)ccn3)CC2)cc(C(F)(F)F)c1`, the Potency result in test [1], in test [2], in test [3], in test [4], in test [5] and in test [6] was “inactive” throughout. Further, the Potency in test [7] was 22.5 µM (active).

Turning to `C[C@@H](N)C(=O)Nc1ccc(Cl)cc1C(=O)c1ccc[nH]1`, the Potency result in test [1], in test [2], in test [3], in test [4], in test [5] and in test [6] was “inactive” each time.

On to `CCCCN(CCCNC(=S)NCCCc1cnc[nH]1)c1ccc(Br)cn1`, for which the Potency in test [1] is 22.4 µM (active); in test [2], 12.6 µM (active); in test [4], 14.1 µM (active); in test [5], 8.96 µM (active). The Potency entry in test [3], in test [6] and in test [7] was “inactive” in each case.

Consider `Nc1nnc(-c2ccc3ccccc3c2)o1`, for which the Potency entry in test [1], in test [2], in test [3], in test [4], in test [5] and in test [6] was “inactive” in each case. Moreover, the Potency entry in test [7] is “inactive”.

Turning to `CCC(=O)C1CCCN(C(=O)CC(c2ccc3c(c2)OCO3)c2c(O)cc(OC)cc2OC)C1` (configuration not stated), the Potency entry in test [1], in test [2], in test [3], in test [4], in test [5] and in test [6] was “inactive” throughout. Also, the Potency entry in test [7] is “inactive”.

Turning to `CC(C)(C)c1ccc(C[C@H](C(=O)O)N2C(=O)c3ccc(C(=O)O)cc3C2=O)cc1`, the Potency result in test [1], in test [2], in test [3], in test [4], in test [5] and in test [6] was “inactive” each time. For the same molecule, in test [7], the Potency result was “inactive”.

Take `Cc1nc(C)c(-c2ccc3ncnc(NCc4ncc[nH]4)c3c2)s1`: the Potency result in test [1], in test [2], in test [3], in test [4], in test [5] and in test [6] was “inactive” each time. Besides, the Potency entry in test [7] is “inactive”.

Turning to `O=C(O)c1ccc2c(c1)C(=O)N([C@H](Cc1ccc(F)cc1)C(=O)O)C2=O`, the Potency result in test [1], in test [2], in test [3], in test [4], in test [5] and in test [6] was “inactive” throughout. Further, the Potency entry in test [7] is “inactive”.

For the molecule `COc1cccc(OC2=NS(=O)(=O)c3ccccc32)c1`, the Potency entry in test [1], in test [2], in test [3], in test [4], in test [5] and in test [6] was “inactive” each time.

Turning to `Cc1cc(NC(=O)c2ccc([S+](=O)([O-])NCc3ccc(Cl)c(Cl)c3)cc2)no1`, the Potency result in test [1], in test [2], in test [3], in test [4], in test [5] and in test [6] was “inactive” throughout. The Potency entry in test [7] is “inactive”.
